Source: PubChem BioAssay AID1745849 (National Center for Advancing Translational Sciences (NCATS), 2022)
The campaign covered roughly 2,100 compounds. About 320 (15%) were called active. Inconclusive results (about 52%) are left out. The list shows a part of the results. Unmarked numbers belong to inactive results. The call rests on the fitted dose curve; in most records, active means well fitted cell-killing curve with a large enough effect; inconclusive means small, poorly fitted or top-dose-only effect, or effect the other way; inactive means flat fitted curve, though single readings scatter.

Assay: Viability Counterscreen for CMV-Luciferase Assay of Inhibitors of ATXN expression; further: nearly all actives have a fitted effect of over 55% in size
Conditions: HEK-293 CMV-luciferase cells viability, protease fluorescence, 24 h; activity change, negative = cytotoxicity: at the top concentration
Summary of the method: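 Dosing on CMV-luciferase HEK-293 cells for 24 hr, 37 °C. Luminescence read with SteadyGlo; cytotoxicity measured first as Gly-Phe-AFC protease fluorescence, 25 uM final substrate, 30 min.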
On the % scale 0 is the no-effect control and ±100 the full control effect; potency means the concentration at half of the fitted maximal effect.

Structure (SMILES) | Potency | activity change, negative = cytotoxicity
O=C(CNC(=O)c1ccccc1Br)N/N=C/c1cc(Br)ccc1O | – | -27.5%
Cc1cccc(N2CCN(S(=O)(=O)c3ccc4c(c3)C(C)(C)C(=O)N4C)CC2)c1C | – | 6.54% [at 57.5 µM]
O=C(NCC1CCCO1)c1cccc(Oc2ccc([N+](=O)[O-])cc2Cl)c1 (stereo not given) | – | 12.9%
CC(=O)Nc1cccc(-c2ccnc3c2CC(C)(C(=O)Nc2ccc(Cl)c(C(F)(F)F)c2)O3)c1 (stereo not given) | 28.2 µM (active) | –
COc1cccc(C(=O)Nc2nc(-c3ccc(S(=O)(=O)N4CCOCC4)cc3)cs2)c1 | – | -15.2%
COc1cc(Br)cc(/C=N/NC(=O)Cc2ccccc2)c1O | – | 19.4%
CCc1ccc(N(CC)C(=O)c2ccc3c(Cl)c4c(nc3c2)CCC4)cc1 | – | -27.5%
Clc1c(Cl)c(Cl)c2n[nH]nc2c1Cl | – | 14.6% [at 57.5 µM]
N#CCc1nc2ccccc2c(=O)[nH]1 | – | 4.06% [at 57.5 µM]
COc1cccc(C2CC(c3c(-c4ccccc4)c4cc(Cl)ccc4[nH]c3=O)=NN2S(C)(=O)=O)c1OC (stereo not given) | – | -22.3%
Nc1nc(NCCc2ccccc2)nc(NCc2ccccc2)c1[N+](=O)[O-] | – | -23.9% [at 57.5 µM]
COc1ccccc1Cc1c(-c2ccco2)nc2c(C)cc(Br)cn12 | 8.91 µM (active) | –
O=C(CCCOc1ccc(Cl)cc1Cl)N/N=C/c1ccccc1O | 3.98 µM (active) | –
O=C1N(c2ccccc2)C[C@@H]2C[C@@H](c3cc4ccccc4o3)N3CCC[C@@]123 | 0.355 µM (active) | –
Cc1cccc(OCCCC(=O)Nc2nccs2)c1 | – | 7.55%
Cc1cccc(OCCCC(=O)Nc2nc3ccccc3[nH]2)c1 | – | -23.8%
C/C(=N\NC(=O)c1cccc2ccccc12)c1ccccn1 | 1.41 µM (active) | –
Cc1ccc(NC(=O)/C=C/c2ccc([N+](=O)[O-])s2)c(C)c1 | – | 10.5%
O=C(CN1CCCc2ccccc21)N/N=C/c1ccccc1O | – | -29.9%
CCCc1nc(NC2CCCCC2)c(C#N)c2c1COC(C)(C)C2 | – | 16.2%
Clc1ccc(COC(Cn2ccnc2)c2ccc(Cl)cc2Cl)c(Cl)c1 (stereo not given) | – | -29.7%
COc1ccc(CC(=O)Nc2nc(-c3ccc(OC)c(OC)c3)cs2)cc1OC | – | -25.3%
Cc1cc(N/N=C/c2ccccc2[N+](=O)[O-])nc(-n2nc(C)cc2C)n1 | 12.6 µM (active) | –
CCc1cc2c(=O)c(-c3cnn(-c4ccccc4)c3)coc2c(CN2CCOCC2)c1O | – | -15.4%

Structure (SMILES) | Potency | activity change, negative = cytotoxicity
Cc1cc(C)c2c(CC(=O)Nc3ccc(Cl)cn3)coc2c1 | – | -3.79%
CN1C(=O)/C(=C\c2ccccc2F)Sc2ccc(C(=O)NC3CCN(Cc4ccccc4)CC3)cc21 | – | 1.37%
OC(c1cc(-c2cccc(Cl)c2)nc2ccccc12)C1CCCCN1 (stereo not given) | 17.8 µM (active) | –
COc1ccc(Cl)cc1NC(=O)Nc1cccc([N+](=O)[O-])c1C | – | 2.88%
COC(=O)c1ccccc1S(=O)(=O)NNC(=O)Nc1ccccc1 | – | 7.74%
CCn1c2ccccc2c2cc(NC(=O)COC(=O)c3cc(S(=O)(=O)N4CCCCC4)ccc3Cl)ccc21 | – | 12.4%
CC(=O)c1ccc(NC(=O)COC(=O)c2c3c(nc4ccccc24)/C(=C\c2cccs2)CCC3)cc1 | – | -7.02% [at 57.5 µM]
CC(C)(C)c1ccc(CC(=O)N2CCC2(C)C(=O)Nc2cnc3ccccc3c2)cc1 (stereo not given) | – | -1.12%
Cc1ccc(S(=O)(=O)c2nc(S(C)(=O)=O)sc2N2CCCCC2C)cc1 (stereo not given) | – | -26.2% [at 57.5 µM]
Cc1ccc(Cc2cnc(NC(=O)/C(C#N)=C/c3ccc(-c4cccc([N+](=O)[O-])c4)o3)s2)cc1 | 20 µM (active) | –
O=C(Nc1ccc(Cl)cc1)Nc1ccc(N2CCCC2)c(S(=O)(=O)Nc2ccccc2Cl)c1 | 7.94 µM (active) | –
COCCCNCCCOc1ccc(Cl)cc1C(C)(C)C | 25.1 µM (active) | –
O=c1cc(-c2c(F)c(F)c(F)c(F)c2F)oc2ccccc12 | – | -23.6%
CC(C)(C)OC(=O)N1CCC(c2c(C(=O)NCC3CCN(C4CCCC4)C3)cnn2-c2cccc(Cl)c2)CC1 (stereo not given) | – | -29.1%
COc1cc(OC)c(OC)cc1/C=C1\CC(C)C/C(=C\c2cc(OC)c(OC)cc2OC)C1=O (stereo not given) | – | -29.6% [at 57.5 µM]
CCN(Cc1ccccc1)S(=O)(=O)c1ccc(C(=O)Nc2nnc(C3CC3)o2)cc1 | – | -9.39%
Cc1cccc2c1-c1sc(C(=O)Nc3ccccc3N3CCN(C)CC3)cc1CO2 | 22.4 µM (active) | –
COc1cc(C#Cc2c(-c3cncn3C)n(C)c3ccc(-c4cnc(N5CCOCC5)nc4)cc23)cc(OC)c1 | – | -23.6%
c1nc(CCO[C@H]2CCCCO2)cc2cc3c(cc12)OCO3 | – | -23.6%
CCOC(=O)Cn1cc(C(=O)c2ccco2)c2ccccc21 | – | 0.882%
CCOC(=O)N(C)c1c(CC)nc2c(OCc3ccccc3OC)cccn12 | – | 14.1% [at 57.5 µM]
CCCC(=O)Nc1c(C(=O)OCC)[nH]c2ccccc12 | – | -10.6%
CN(C)CCCN(C(=O)c1ccc(S(=O)(=O)N(C)Cc2ccccc2)cc1)c1nc2cc3c(cc2s1)OCO3 | 22.4 µM (active) | –
CCN(CC)CCNC1=NCCn2c1cc1cc(OC)ccc12 | – | -15.7%

Structure (SMILES) | Potency | activity change, negative = cytotoxicity
CC1(C(=O)NCc2cccc(C(F)(F)F)c2)CCN1Cc1ccc(-c2ccccc2)o1 (stereo not given) | – | -27.9% [at 57.5 µM]
COc1cc(CNCc2ccncc2)cc(Br)c1OCc1ccccc1F | – | -8.06%
COc1cccc(-c2nn(C)c3sc(C(=O)NCCCN(C)Cc4ccccc4)cc23)c1 | – | -27.4% [at 57.5 µM]
CC(OC(=O)c1cc(Br)ccc1O)C(=O)Nc1ccc(S(=O)(=O)N2CCCC2)cc1 (stereo not given) | 28.2 µM (active) | –
COC(=O)c1sc(NC(=O)c2ccc(OC)cc2OC)nc1C | – | -8.55% [at 57.5 µM]
Cc1ccc(Nc2c(-c3ccccn3)nc3cccc(C)n23)cc1 | 3.98 µM (active) | –
Cc1ccccc1C(=O)/C(C#N)=N/Nc1c(C)n(C)n(-c2ccccc2)c1=O | 10 µM (active) | –
COc1ccc2c(-c3ccc(S(N)(=O)=O)cc3)c(-c3ccc(S(C)(=O)=O)cc3)sc2c1 | – | -21.7% [at 57.5 µM]
Cn1c(SCC(=O)N/N=C/c2ccc([N+](=O)[O-])s2)nnc1-c1ccc(Cl)cc1 | 10 µM (active) | –
O=C(N/N=C/c1ccc([N+](=O)[O-])s1)c1ccccc1Br | 20 µM (active) | –
COc1cc([N+](=O)[O-])cc(/C=N/NC(=O)c2ccc(NC(=O)c3ccc(C)cc3)cc2)c1O | 1.41 µM (active) | –
OC(c1ccccc1)(c1nc(-c2cc3ccccc3o2)cs1)C(F)(F)F (stereo not given) | – | 16.3% [at 57.5 µM]
CO[C@@]12[C@@H]3N[C@@H]3CN1C1=C(C(=O)C(N)=C(C)C1=O)[C@@H]2COC(N)=O | – | 22.6%
CC(C)CC(N)c1csc(NC(=O)Nc2ccccc2C(C)(C)C)n1 (stereo not given) | – | -16.4%
NC(=O)c1cccc(-c2ccnc3c2CC(C(=O)Nc2cccc(C(F)(F)F)c2)O3)c1 (stereo not given) | – | -20.1%
CCN(CC)CCC(c1ccc2c(c1)OCO2)c1c(OC)cc(OC)c2c(-c3ccccc3)cc(=O)oc12 (stereo not given) | 17.8 µM (active) | –
CNc1nc2c(N)ncnc2n1[C@H]1O[C@@H](CO)[C@H](O)[C@@H]1O | – | 1.58%
Cc1ccnc(NC(=O)CCCc2c[nH]c3ccccc23)c1 | – | -25.6%
COc1cc(Br)cc(/C=N/NC(=O)Cc2ccc(C(F)(F)F)cc2[N+](=O)[O-])c1O | – | -26.5% [at 57.5 µM]
Cc1cc(N/N=C\c2ccc(Br)cc2)nc(-n2nc(C)cc2C)n1 | – | -7.45% [at 57.5 µM]
N#C/C(=C\c1cccc([N+](=O)[O-])c1)C(=O)NCc1ccc(Cl)cc1 | 3.55 µM (active) | –
Oc1c(C(Nc2cccc(C(F)(F)F)c2)c2cccnc2)ccc2cccnc12 (stereo not given) | – | -27.3% [at 57.5 µM]
CN1OC[C@@H]2CN[C@H](c3ccc(-c4cc5ccccc5o4)cc3)C[C@@H]21 | – | -1.7% [at 57.5 µM]
Cc1nc2ccc(NC(=O)c3ccc(S(=O)(=O)N(C)c4ccccc4)cc3)cc2s1 | – | -14%

Structure (SMILES) | Potency | activity change, negative = cytotoxicity
O=C(N/N=C/c1ccc([N+](=O)[O-])o1)c1ccc2c(c1)OCO2 | 17.8 µM (active) | –
COc1ccc(CC(=O)N/N=C(\C)c2ccccn2)cc1 | 11.2 µM (active) | –
COc1ccccc1C(=O)NNC(=O)c1nn(Cc2ccccc2)c(=O)c2ccccc12 | 22.4 µM (active) | –
CCn1c(C)cc(C(=O)COC(=O)c2ccccc2[N+](=O)[O-])c1C | – | -4.45% [at 57.5 µM]
COc1cccc(CN(C)C(=O)c2ccc(OCC(=O)Nc3cccc(C(F)(F)F)c3)c(OC)c2)c1 | 17.8 µM (active) | –
CCn1cc(C(=O)NCc2cccc(F)c2)c(=O)c2cc(F)c(N3CCN(C(=O)c4ccco4)CC3)cc21 | 22.4 µM (active) | –
Oc1c(C(Nc2cccc(C(F)(F)F)c2)c2ccncc2)ccc2cccnc12 (stereo not given) | 8.91 µM (active) | –
O=C(Nc1cnn(C23CC4CC(CC(C4)C2)C3)c1)c1cnn2c(C(F)(F)F)cc(-c3ccco3)nc12 | 12.6 µM (active) | –
COc1ccc(O)c(/C=N/NC(=O)CCC(=O)Nc2cccc(C)c2)c1 | – | 16.1% [at 57.5 µM]
Clc1ccc(SCc2cc(N3CCOCC3)nc(-c3ccccn3)n2)cc1 | 17.8 µM (active) | –
CCc1cc[n+](C2=C([O-])c3ccccc3C(=O)/C2=N\S(=O)(=O)c2cccs2)cc1 | 17.8 µM (active) | –
C/C(=N\NC(=O)c1cc(C2CC2)nc2ccccc12)c1ccc(O)cc1O | – | 8.57% [at 57.5 µM]
O=C(Nc1ccc(N2CCN(C(=O)c3ccco3)CC2)c(Cl)c1)c1cccs1 | 28.2 µM (active) | –
COc1cc(Nc2ncc3c(n2)CCN(C(=O)Nc2ccc(C(C)C)cc2)C3)cc(OC)c1OC | – | -22.1%
O=c1nc(N/N=C/c2ccccn2)cn[nH]1 | 7.94 µM (active) | –
CC(C)(CC(=O)N1CCN(c2ccc(Cl)cc2)CC1)CC1=NS(=O)(=O)c2ccccc2N1 | – | -18.6%
Cc1cc(N2CCN(C)CC2)ccc1NC(=O)c1ccc(-c2ccc(Cl)cc2)o1 | – | -20.4% [at 57.5 µM]
Cc1ccc(-c2cc(C(=O)NCCCN3CCOCC3)no2)cc1 | – | -0.121% [at 57.5 µM]
Cc1ccc(NC(=O)CN2C(=O)c3ccccc3S2(=O)=O)cc1C | – | -29.9% [at 57.5 µM]
O=C(Oc1c(CN2CCOCC2)cc(Cl)c2cccnc12)c1ccccc1F | – | 18.9% [at 57.5 µM]
CSc1sc(C(=O)NN)c2c1C1(CCC2)SCCS1 | – | 5.91% [at 57.5 µM]
CN(C)CCCN(C(=O)c1ccc(S(=O)(=O)N2CCCCCC2)cc1)c1nc2ccc(Br)cc2s1 | – | -15.8%
CCOC(=O)C1CCN(C(=O)c2c(C)oc3c2C(=O)c2ccccc2C3=O)CC1 | 15.8 µM (active) | –
